This is a sample that favours compounds with a hit; in the whole collection about 19% have one here.
KB-V1 cytotox: kills drug-selected multidrug resistant KB-V1 cells; KB-V1 MDR cells viability, CellTiter-Glo, 72 h; Potency, µM (titrated, usually from 46.1 µM), hits mostly cytotoxic; 3.4% of 400,000 active; note: nearly all actives have a fitted effect of over 60% in size
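Cells of the MDR subline KB-V1 are plated, dosed with compound at multiple concentrations, and incubated 72 h at 37 degrees C; CellTiter-Glo is then added and luminescence read after 10 min.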
HT1080 IDH1KD tx: kills HT-1080 cells with IDH1 knockdown | HT-1080 IDH1 knockdown viability, ATP luminescence, 48 h | 2% of 360,000 active | Potency, µM (top dose mostly 46.1 µM), for the others: at the top dose activity, negative = toxicity, actives largely listed as cytotoxic;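 note: 0% = DMSO wells and -100% = cell-free medium wells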
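Cytotoxicity counter-line: IDH1KD HT-1080, 48 h, CellTiter-Glo. Curves classed by r2, magnitude and activity.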
HT1080-NT tox: kills 2HG-producing HT-1080-NT fibrosarcoma cells | HT-1080-NT fibrosarcoma viability, CellTiter-Glo ATP luminescence, 48 h | Potency, µM (titrated, usually from 46.1 µM), for inactives: at the top dose activity, negative = less viability, actives largely listed as cytotoxic | 1.6% of 360,000 active | AID 686970;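 note: NT is the 2HG producing partner of a matched IDH1 knockdown line; 0% = DMSO-treated cells and -100% = media-only wells without cells; nearly all actives have a fitted effect of over 55% in size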
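Read-out is CellTiter-Glo luminescence after 10 minutes at room temperature, following 48 hours' compound treatment of HT-1080-NT cells (750 cells/well, RPMI, 5% FBS, 37 degrees C).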
KB-3-1 cytotox: kills parental KB-3-1 adenocarcinoma cells; KB-3-1 viability, CellTiter-Glo ATP luminescence, 72 h; Potency, µM (series often up to 46.1 µM), usual class: cytotoxic; 1.4% of 400,000 active; note: nearly all actives have a fitted effect of over 60% in size
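Multi-concentration cytotoxicity screen in KB-3-1 cells grown in DMEM lacking phenol red with 10% FBS. After 72 h at 37 °C with compound, ATP-dependent luminescence was recorded.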
TDP1 cell CPT: growth inhibition of DT40 Tdp1-/-;hTDP1 cells with camptothecin (screen for TDP1 inhibitors) | 12% of 420,000 active | Potency, µM (highest dose often 46.2 µM), for inactives: top-dose activity change, negative = growth inhibition, usual class: inhibitors | AID 686979 | chicken DT40 Tdp1-/-;hTDP1 cells + 20 nM CPT, ATP luminescence, 48 h; note: nearly all actives have a fitted effect of over 55% in size
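Cell growth measured by CellTiter-Glo luminescence after a minimum 48 h, 37 C compound exposure with 20 nM CPT in Tdp1-knockout DT40 cells stably expressing hTDP1, seeded 400/well; qHTS titration format.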
TDP1 cell noCPT: qHTS for Inhibitors of human tyrosyl-DNA phosphodiesterase 1 (TDP1): qHTS in cells in absence of CPT | Potency, µM (highest dose often 46.2 µM), inactives show at the top dose activity change, negative = growth inhibition, usual class: inhibitors | DT40 Tdp1-/- hTDP1 cells, no CPT, ATP luminescence, 48 h | 15% of 420,000 active | AID 686978, 2013; note: nearly all actives have a fitted effect of over 55% in size
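No-CPT arm: Tdp1-/-;hTDP1 DT40 cells (400/well) plus compounds, incubated ≥48 hr at 37 °C. Readout CellTiter-Glo luminescence.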
The depositor's hits bear a star. Calls come from the whole dose curve; as a rule, active = well fitted curve in the direction sought with a large enough effect; inconclusive = small, poorly fitted or top-dose-only effect, or another doubt; inactive = no such curve, though single readings can be large; an effect the other way counts as inactive or inconclusive. Unless noted, % is set by controls: 0 for no effect and ±100 for the full control effect; potency is the fitted concentration of half-maximal effect.

Screening COc1cccc(NS(=O)(=O)c2ccc(-n3cccn3)cc2)c1 returned KB-V1 cytotox inactive, HT1080 IDH1KD tx -18.4%, HT1080-NT tox 11.1%, KB-3-1 cytotox inactive, TDP1 cell CPT inconclusive and TDP1 cell noCPT 5.8µM*.
For Cc1ccc(S(=O)(=O)N2[C@@H](Cc3ccccc3)CO[C@H]2CC(=O)c2ccc(F)cc2)cc1 the results were KB-V1 cytotox inconclusive, HT1080 IDH1KD tx -16.3%, HT1080-NT tox -5.5%, KB-3-1 cytotox inactive, TDP1 cell CPT 23.1µM* and TDP1 cell noCPT inconclusive.
COc1cc(C2NC(=O)CCC2[N+](=O)[O-])c(OC)cc1Br (stereo not drawn) was read as KB-V1 cytotox inactive, HT1080 IDH1KD tx 31.6%, HT1080-NT tox 5.1%, KB-3-1 cytotox inactive, TDP1 cell CPT 8.3% and TDP1 cell noCPT 1.4%.
For COc1cc(O)c(CCC(=O)c2cc(OC)c(OC)c(OC)c2)c(OC)c1 the results were KB-V1 cytotox inconclusive, HT1080 IDH1KD tx 3.8%, HT1080-NT tox 4.6%, KB-3-1 cytotox inactive, TDP1 cell CPT 20.6µM* and TDP1 cell noCPT 14.6µM*.
`Cc1cc(C)c(OCC(=O)Nc2ccc(S(=O)(=O)N3CCCC3)cc2)c(C)c1` gave KB-V1 cytotox inconclusive, HT1080 IDH1KD tx -23.3%, HT1080-NT tox inconclusive, KB-3-1 cytotox inconclusive, TDP1 cell CPT inconclusive and TDP1 cell noCPT inconclusive.
For COCCNC(=O)C1(C)CCN(Cc2cccc(Oc3ccccc3)c2)C1 (stereo not drawn) the results were KB-V1 cytotox inactive, HT1080 IDH1KD tx 9.7%, HT1080-NT tox 6.2%, KB-3-1 cytotox inactive, TDP1 cell CPT inconclusive and TDP1 cell noCPT inconclusive.
For Nc1ncccc1OCc1ccc(Cl)c(Cl)c1 the results were KB-V1 cytotox inactive, HT1080 IDH1KD tx -17.1%, HT1080-NT tox -0.1%, KB-3-1 cytotox inconclusive, TDP1 cell CPT inconclusive and TDP1 cell noCPT 25.9µM*.
`CCCC(=O)NCC(c1ccc2c(c1)OCO2)N1CCN(c2ccccc2)CC1` (stereo not drawn) gave KB-V1 cytotox inactive, KB-3-1 cytotox inactive, TDP1 cell CPT inconclusive and TDP1 cell noCPT inconclusive.
Screening CC1(C)CC(/C=C/c2ccccc2)=Nc2ccccc2N1 returned KB-V1 cytotox inactive, HT1080 IDH1KD tx -11.5%, HT1080-NT tox -25.7%, KB-3-1 cytotox inconclusive, TDP1 cell CPT 18.4µM* and TDP1 cell noCPT 20.6µM*.
For CC[C@@]1(C(=O)OC)N[C@H](CN(C)S(=O)(=O)c2ccc(C(C)(C)C)cc2)[C@@H]2C(=O)N(C)C(=O)[C@@H]21 the results were KB-V1 cytotox inactive, HT1080 IDH1KD tx 8.2%, HT1080-NT tox 6.8%, KB-3-1 cytotox inactive, TDP1 cell CPT -28.2% and TDP1 cell noCPT inconclusive.
`NC(=O)CC(NC(=O)c1cccc(Br)c1)c1ccc(NC2CCCCCCC2)c([N+](=O)[O-])c1` (stereo not drawn) gave KB-V1 cytotox inactive, HT1080 IDH1KD tx 0.9%, HT1080-NT tox 11.6%, KB-3-1 cytotox inactive, TDP1 cell CPT inconclusive and TDP1 cell noCPT 16.4µM*.
COc1ccc(N2CCN(C(=O)CNC(=O)c3ccc4ccccc4c3)CC2)cc1 was read as KB-V1 cytotox inconclusive, HT1080 IDH1KD tx 5.4%, HT1080-NT tox 9.4%, KB-3-1 cytotox inactive, TDP1 cell CPT -0.7% and TDP1 cell noCPT -1.3%.
Screening COC(=O)C1=CN(c2ccc(C(C)(C)C)cc2)C(N)=C(C#N)C1c1ccccc1F (stereo not drawn) returned KB-V1 cytotox inconclusive, HT1080 IDH1KD tx -23.7%, HT1080-NT tox -24.3%, KB-3-1 cytotox inactive, TDP1 cell CPT inconclusive and TDP1 cell noCPT 20.6µM*.
Fc1ccc(-[n+]2nc(Nc3ccccc3)sc2-c2cccc(Cl)c2Cl)cc1 was read as KB-V1 cytotox inactive, HT1080 IDH1KD tx -11.0%, HT1080-NT tox -8.9%, KB-3-1 cytotox inactive, TDP1 cell CPT inconclusive and TDP1 cell noCPT inconclusive.
`OCC1(Cc2cccc(Cl)c2)CCCN(Cc2ccc(F)c(F)c2)C1` (stereo not drawn) gave KB-V1 cytotox inactive, HT1080 IDH1KD tx 25.9µM*, HT1080-NT tox -29.1%, KB-3-1 cytotox inactive, TDP1 cell CPT 23.1µM* and TDP1 cell noCPT inconclusive.
Cc1ccc(CS(=O)Cc2ccc(C(=O)N3CCN(c4cccc(C)c4C)CC3)o2)cc1 (stereo not drawn) was read as KB-V1 cytotox inconclusive, HT1080 IDH1KD tx -27.8%, HT1080-NT tox -28.8%, KB-3-1 cytotox inactive, TDP1 cell CPT inconclusive and TDP1 cell noCPT 20.6µM*.
Cc1ccc2c(=O)cc(C(=O)Nc3ccc(S(=O)(=O)Nc4ncccn4)cc3)oc2c1C was read as KB-V1 cytotox inactive, KB-3-1 cytotox inactive, TDP1 cell CPT inconclusive and TDP1 cell noCPT inconclusive.
`O=C1OC(CN(Cc2ccccc2)Cc2ccccc2)CN1N=Cc1ccc([N+](=O)[O-])o1` (stereo not drawn) gave KB-V1 cytotox inactive, HT1080 IDH1KD tx -8.1%, HT1080-NT tox -1.6%, KB-3-1 cytotox inactive, TDP1 cell CPT 16.4µM* and TDP1 cell noCPT 9.2µM*.
Screening CCN1C(=O)/C(=C\c2cn(-c3ccccc3)nc2-c2cccnc2)SC1=S returned KB-V1 cytotox inactive, HT1080 IDH1KD tx 13.7%, HT1080-NT tox 7.0%, KB-3-1 cytotox inactive, TDP1 cell CPT 14.6µM* and TDP1 cell noCPT inconclusive.
Screening O=[N+]([O-])c1ccc(CN2CCN(c3ccc([N+](=O)[O-])cc3)CC2)cc1 returned KB-V1 cytotox inactive, HT1080 IDH1KD tx inconclusive, HT1080-NT tox inconclusive, KB-3-1 cytotox inconclusive, TDP1 cell CPT inconclusive and TDP1 cell noCPT 18.4µM*.
`NC(=O)Nc1ccc(Cl)cc1` gave KB-V1 cytotox inactive, HT1080 IDH1KD tx -0.6%, HT1080-NT tox 8.3%, KB-3-1 cytotox inactive, TDP1 cell CPT -9.2% and TDP1 cell noCPT -16.0%.
COc1cn(CC(=O)Nc2ccccc2)c(CN2CCCCC2)cc1=O was read as TDP1 cell CPT 2.0% and TDP1 cell noCPT -7.1%.
For COc1ccc2nc(Nc3ccccc3)sc2c1 the results were KB-V1 cytotox inconclusive, HT1080 IDH1KD tx -12.9%, HT1080-NT tox -17.7%, KB-3-1 cytotox inactive, TDP1 cell CPT -0.7% and TDP1 cell noCPT inconclusive.
`Cc1ccc(S(=O)(=O)N2[C@H](CC(=O)c3ccc(Cl)c(Cl)c3)OC[C@@H]2C)cc1` gave KB-V1 cytotox inconclusive, HT1080 IDH1KD tx inconclusive, HT1080-NT tox inconclusive, KB-3-1 cytotox inactive, TDP1 cell CPT inconclusive and TDP1 cell noCPT inconclusive.
O=C(Nc1nc2c(s1)CN(Cc1ccccc1)CC2)c1cccc(S(=O)(=O)N2CCc3ccccc32)c1 was read as KB-V1 cytotox 6.51µM*, HT1080 IDH1KD tx -21.7%, HT1080-NT tox -0.8%, KB-3-1 cytotox inconclusive, TDP1 cell CPT inconclusive and TDP1 cell noCPT inconclusive.
